SMILES strings stand for the structures. This is part of a sample that, as a whole, favours compounds with a hit. Of some 83,000 tested, about 20% had one in any assay.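 For each line, cells grew in 96-well plates with the test compound present at a single concentration for 48 hours.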 A number with no mark means an inactive call. Calls of active or inactive are those of the source. The calls were made as follows: active = growth percent below 10; inactive = the rest.

What all share (test): NCI-60 one-dose screen, 48 h (100 = growth as untreated, 0 = no growth, -100 = all killed)
Experiment [1] deals with HCT-15 colon. As to conditions: 10 µM.
The subject of experiment [2] is HT29 colon. The settings on record: 10 µM.
The test system of experiment [3] is SNB-75 CNS. The settings on record: 10 µM.
For experiment [4], the system named is SNB-19 CNS. As to conditions: 10 µM.
Experiment [5] relates to U251 CNS. As to conditions: 10 µM.
The subject of experiment [6] is PC-3 prostate. As to conditions: 10 µM.
In experiment [7] the test system is SK-MEL-5 melanoma. The settings on record: 10 µM.
In experiment [8] the test system is UACC-62 melanoma. As to conditions: 10 µM unless noted.
Experiment [9] relates to LOX IMVI melanoma. As to conditions: 10 µM.
Experiment [10] concerns SK-MEL-28 melanoma. As to conditions: 10 µM.

Turning to `CC1=C(/C=C/C(C)=C/C=C/C(C)=C/CO)C(C)(C)CCC1`, the growth was 112% in experiment [1]; 112% in experiment [2]; 95.3% in [3]; 95.7% in experiment [4]; 102% in [5]; 96.5% in experiment [6]. Besides, the growth in experiment [7] was 107%; in experiment [8] it was 99.2%; in experiment [9], 94.7%; in experiment [10], 113%.
As to `CCOC(=O)CCCS(C)(=O)=O`, the growth was 104% in experiment [1]; 105% in experiment [2]; 86.2% in [3]; 100% in experiment [4]; 105% in [5]; 87.9% in [6]. Also, the growth in experiment [7] is 102%; in experiment [8] it was 93.7%; in experiment [9], 98.8%; in [10], 104%.
`CCCCCCCO`: the growth in experiment [1] is 95.6%; in experiment [2] it was 132%; in [3], 106%; in experiment [4], 102%; in [5], 97.8%; in [6], 105%. Moreover, the growth was 99.2% in [7], 97.7% in experiment [8], 99.8% in [9] and 98.3% in [10].
Regarding `CCC/C=C(\C)C(C)(C#N)C(=O)OCC` (stereo not drawn), the growth is 113% in experiment [1]; 109% in experiment [2]; 87.8% in experiment [3]; 102% in experiment [4]; 102% in experiment [5]; 101% in [6]. Moreover, the growth in [7] was 103%; in experiment [8], 102%; in [9], 99.9%; in experiment [10], 109%.
With `Nc1ncnc2c1nc(N)n2C1OC(CO)C(O)C1O` (stereo not drawn), the growth in experiment [1] is -7.88% (active); in experiment [2], -4.96% (active); in experiment [3], -75.8% (active); in [4] it was -16.5% (active); in experiment [5] it was 2.54% (active); in experiment [6] it was -11.7% (active). In addition, the growth in experiment [7] is -87.6% (active); in [8], -68.3% (active); in experiment [9], -80.3% (active); in experiment [10], -48.1% (active).
For the compound `CCCC1(c2ccccc2)NC(=O)NC1=O` (stereo not drawn), the growth in [1] was 108%; in experiment [2], 111%; in experiment [3], 86.5%; in experiment [4] it was 105%; in experiment [5], 113%; in [6] it was 99%. For the same compound, the growth in experiment [7] was 99.3%; in experiment [8] it was 97.4%; in [9] it was 105%; in [10], 104%.
Turning to `CCCCCCCCCCC1CO1` (stereo not drawn), the growth in experiment [1] was 104%; in experiment [2], 108%; in [3] it was 94%; in experiment [4] it was 103%; in [5], 97.8%; in experiment [6], 102%. In addition, the growth in experiment [7] is 100%; in experiment [8] it was 112%; in experiment [9], 102%; in experiment [10] it was 98.4%.
On to `Nc1ncnc2[nH]ncc12`, for which the growth was 5.92% (active) in experiment [1]; 12.3% in experiment [2]; 33.3% in experiment [3]; 71.3% in [4]; 42.8% in [5]; 7.63% (active) in experiment [6]. Also, the growth in experiment [7] was 15%; in [8], -15.9% (active); in [9], 1.37% (active); in [10] it was 28.5%.
Take `c1ccc(Sc2ccccc2)cc1`: the growth in [1] is 99.4%; in experiment [2] it was 102%; in [3] it was 99.7%; in [4] it was 98.2%; in experiment [5], 94.5%; in [6], 95.9%. Moreover, the growth in [7] was 104%; in experiment [8], 101%; in experiment [9] it was 104%; in experiment [10] it was 107%.
Consider `COC(=O)C(O)c1ccccc1` (stereo not drawn), for which the growth in [1] was 105%; in experiment [2], 122%; in experiment [3], 93%; in [4], 102%; in experiment [5] it was 104%; in [6] it was 94.6%. Besides, the growth is 104% in experiment [7], 94.1% in [8], 107% in [9] and 103% in experiment [10].
For `Cc1c(C(=O)O)c(=O)n(-c2ccccc2)n1C`, the growth in experiment [1] is 107%; in experiment [2] it was 112%; in [3], 109%; in experiment [4] it was 111%; in experiment [5] it was 115%; in [6], 101%. Also, the growth in [7] was 113%; in experiment [8], 108%; in [9], 99.5%; in [10], 122%.
Regarding `O=C(O)/C=C/c1ccc2c(c1)CCC2`, the growth was 99.5% in [1]; 104% in experiment [2]; 100% in [3]; 105% in experiment [4]; 99.3% in experiment [5]; 103% in experiment [6]. Also, the growth in experiment [7] is 105%; in [8] it was 103%; in experiment [9] it was 102%; in [10], 104%.
Consider `O=c1[nH][nH]c(=O)c2cc([N+](=O)[O-])ccc12`, for which the growth was 121% in experiment [1]; 103% in [2]; 83.4% in [3]; 108% in [4]; 101% in experiment [5]; 104% in experiment [6]. Also, the growth is 101% in [7], 112% in experiment [8], 94.8% in experiment [9] and 115% in [10].
Take `Cc1ccccc1C1N=C2Oc3ccccc3C=C2C(=O)N1` (stereo not drawn): the growth in experiment [1] is 36.8%; in experiment [2] it was 49.7%; in [3], 21%; in experiment [4], 61.3%; in [5], 63.8%; in experiment [6], 16.3%. Further, the growth in experiment [7] was 30.7%; in experiment [8], 35.1%; in experiment [9], 57.3%; in experiment [10], 41.5%.
With `S=c1sc2ccccc2n1CN1CCCCC1`, the growth in experiment [1] was 102%; in experiment [2] it was 101%; in experiment [3], 77.6%; in experiment [4], 104%; in experiment [5] it was 104%; in experiment [6], 77.2%. Also, the growth was 104% in [7], 104% in experiment [8], 84.5% in experiment [9] and 106% in experiment [10].
`COc1cc([C@@H]2c3cc4c(cc3[C@H](O)[C@H]3COC(=O)[C@H]23)OCO4)cc(OC)c1OC`: the growth in experiment [1] is 10.4%; in experiment [2], 4.93% (active); in [3], 30.6%; in [4] it was 34.7%; in experiment [5] it was 16.5%; in experiment [6], 23.3%. Further, the growth is -25% (active) in experiment [7], 40.5% in [8], 22% in [9] and 58.8% in [10].
Take `CN(C)CCN(Cc1ccccc1)c1ccccc1`: the growth was 105% in [1]; 98.3% in experiment [2]; 108% in experiment [3]; 105% in experiment [4]; 106% in experiment [5]; 106% in [6]. In addition, the growth in [7] is 105%; in [8], 97.8%; in experiment [9], 93.2%; in [10] it was 113%.
For the compound `C1CNC(C2=NCCN2)=N1`, the growth is 108% in experiment [1]; 102% in [2]; 100% in [3]; 112% in experiment [4]; 102% in experiment [5]; 98.8% in experiment [6]. Besides, the growth was 101% in experiment [7], 104% in [8], 98% in experiment [9] and 109% in [10].
With `CC1=NN(c2ccccc2)C(=O)/C1=C\N1CC(=O)NC1=S`, the growth is 107% in experiment [1]; 103% in [2]; 91.2% in experiment [3]; 101% in experiment [4]; 98.3% in experiment [5]; 93.6% in [6]. In addition, the growth is 101% in experiment [7], 97.1% in experiment [8], 98.4% in experiment [9] and 112% in experiment [10].
Turning to `O=C(N/N=C/c1ccccc1O)Nc1nn[nH]n1`, the growth in [1] was 91.1%; in [2], 104%; in [3], 85.7%; in [4], 97.4%; in [5], 104%; in experiment [6] it was 95.6%. In addition, the results for the growth in experiment [7], in experiment [9] and in [10] were 99.3%, 96.4% and 111%, respectively.
Consider `Cc1ccc(S(=O)(=O)O)c(C)c1`, for which the growth in experiment [1] was 104%; in experiment [2], 103%; in experiment [3], 82.8%; in experiment [4] it was 109%; in [5] it was 97.1%; in [6], 99.1%. Besides, the growth in [7] was 105%; in experiment [8], 120%; in [9], 95.3%; in experiment [10] it was 106%.
`CNC(=O)c1ccccc1CC1(O)c2ccccc2Oc2ccccc21`: the growth is 44.6% in [1]; 7.73% (active) in experiment [2]; 58.3% in experiment [3]; 93% in experiment [4]; 47.8% in experiment [5]; 35.3% in [6]. In addition, the growth was 41.9% in experiment [7], 43.6% in [8], 57.9% in [9] and 63.8% in [10].
As to `Cc1cc(C(C)(C)C)cc(C)c1Br`, the growth is 109% in experiment [1]; 113% in experiment [2]; 94.6% in [3]; 106% in [4]; 113% in experiment [5]; 75.3% in [6]. Moreover, the growth in [7] is 111%; in experiment [8], 108%; in experiment [9], 96.1%; in [10], 109%.
As to `CC(C)(C)c1cc(O)c(C(C)(C)C)cc1O`, the growth was 97.9% in experiment [1]; 98.3% in experiment [2]; 92.7% in [3]; 49.2% in experiment [4]; 75.2% in experiment [5]; 76.3% in [6]. The results for the growth in experiment [7], in [9] and in experiment [10] were 67.8%, 98.1% and 94.4%, respectively.
As for `Cc1ccc(C(=O)N/N=C/c2ccc3c(c2)OCO3)cc1`, the growth in experiment [1] was 91.6%; in experiment [2] it was 104%; in experiment [3], 95.8%; in experiment [4], 96.7%; in experiment [5], 101%; in experiment [6] it was 82.8%. Moreover, the growth in experiment [7] is 100%; in experiment [8] it was 76.3%; in experiment [9], 89.1%; in experiment [10], 107%.
As to `O=C(CCl)Nc1ccc2c(c1)C(=O)c1ccc(NC(=O)CCl)cc1C2=O`, the growth was -86.6% (active) in experiment [1]; -59.8% (active) in experiment [2]; -55.4% (active) in experiment [3]; -45.3% (active) in experiment [4]; -89.3% (active) in experiment [5]; -22.1% (active) in [6]. Further, the growth in experiment [7] is -88% (active); in [8] it was -73.1% (active); in experiment [9], -89.6% (active); in experiment [10] it was -40.6% (active).
Take `OC(c1ccccn1)C(O)c1ccccn1` (stereo not drawn): the growth is 97.6% in [1]; 106% in experiment [2]; 89.9% in experiment [3]; 99.3% in experiment [4]; 109% in experiment [5]; 102% in [6]. The growth in experiment [7] is 106%; in experiment [8], 95.6%; in experiment [9], 96%; in [10], 113%.
Consider `CCn1c(=O)n(C)c2c(=O)n(C)c(=O)n(C)c21`, for which the growth in experiment [1] was 106%; in [2], 101%; in experiment [3] it was 97.1%; in [4], 102%; in experiment [5], 99.3%; in experiment [6] it was 97.4%. The growth in experiment [7] was 103%; in [8], 107%; in [9], 96.4%; in experiment [10], 118%.

Source of the values: PubChem BioAssay (NCI).
